# CRE-bla Fsk: alters forskolin-stimulated CRE reporter signaling in CHO cells; Potency, µM (doses to about 38.2 µM), without a hit: at the top dose activity change, negative = inhibition, most hits filed as activators; CHO CRE-bla reporter (cAMP response element driving beta-lactamase), forskolin EC10, beta-lactamase ratio; 2.5% of 71,000 active; active = well fitted activation curve with a large enough effect in the signal ratio, with a control signal flat, not every such curve was filed as active; inconclusive = small, poorly fitted or top-dose-only effect, or effect the other way, or a change in a side signal; the % refers to the signal ratio; note: % of control where 0% means no effect
#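 Forskolin analogue NKH 477 at EC10 stimulated CRE-driven beta-lactamase in CHO cells alongside compound dilution series. Beta-lactamase was measured with CCF4, excitation 405 nm, emission ratio 460/530 nm.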
# Tau fil binding: binders of human tau filaments. Potency, µM (top dose mostly 57.1 µM), for the others: top-dose activity change, negative = inhibition. 2% of 71,000 active. AID 596. P10636. recombinant tau filaments, thioflavin S fluorescence, 15 h; filaments grown with octadecylsulfate alongside compound;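 note: % is set by controls: 0 for no effect and ±100 for the full control effect; actives lower thioflavin S fluorescence by blocking filaments or displacing dye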
#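 Thioflavine S fluorescence (ex 450, em 510 nm) reports filaments formed from 1 uM human tau plus 30 uM ODS over 15 h at 37 C (10 mM HEPES pH 7.4, 100 mM NaCl, 5 mM DTT); compounds displacing dye or blocking filaments lower signal.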
# TSHR agonist: agonists of human thyroid stimulating hormone receptor; Potency, µM (top dose mostly 57.1 µM), for inactives: top-dose activation, most hits filed as activators; P16473; AID 926; 0.48% of 73,000 active; HEK293-CNG-TSHR cells (CNG channel as cAMP sensor), membrane potential dye, cAMP; active = well fitted activation curve with a large enough effect in the main read-out, with a control signal flat, not every such curve was filed as active; inconclusive = small, poorly fitted or top-dose-only effect, or a change in a side signal; inactive = no such curve, though single readings can be large or run the other way; % of control where 0% means no effect;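 note: the control signal comes from parental cells without the receptor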
# Target sequence (P16473 whole entry, looked up): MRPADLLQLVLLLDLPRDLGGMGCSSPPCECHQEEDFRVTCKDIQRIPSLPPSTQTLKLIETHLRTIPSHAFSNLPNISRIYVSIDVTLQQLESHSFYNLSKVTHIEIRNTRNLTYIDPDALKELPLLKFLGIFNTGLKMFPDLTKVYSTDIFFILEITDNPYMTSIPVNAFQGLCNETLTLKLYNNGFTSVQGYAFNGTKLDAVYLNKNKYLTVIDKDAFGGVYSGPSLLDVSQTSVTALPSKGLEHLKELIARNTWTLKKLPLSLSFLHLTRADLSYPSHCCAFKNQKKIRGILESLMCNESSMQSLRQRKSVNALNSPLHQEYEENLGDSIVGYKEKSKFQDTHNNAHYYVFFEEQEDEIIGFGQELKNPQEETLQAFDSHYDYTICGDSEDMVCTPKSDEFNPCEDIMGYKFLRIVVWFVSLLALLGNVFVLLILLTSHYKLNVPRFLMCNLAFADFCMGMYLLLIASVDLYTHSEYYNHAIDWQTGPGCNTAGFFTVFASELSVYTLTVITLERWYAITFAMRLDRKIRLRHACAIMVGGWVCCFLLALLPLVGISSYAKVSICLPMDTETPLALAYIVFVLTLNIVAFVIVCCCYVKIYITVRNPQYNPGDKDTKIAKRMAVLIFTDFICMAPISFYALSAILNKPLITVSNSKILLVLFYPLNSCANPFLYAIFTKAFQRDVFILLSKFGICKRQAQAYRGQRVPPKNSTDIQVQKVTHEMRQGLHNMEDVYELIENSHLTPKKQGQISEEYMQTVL
#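 HEK 293 cells stably expressing TSHR and a modified CNG channel, with CNG-only parental cells as counterscreen, were preloaded 60 min at room temperature with membrane potential dye containing 100 uM RO 20-1724. Compound exposure was 30 min, and depolarization was read as fluorescence at 590 nm.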
# HEK293 cAMP ctrl: counter-screen for TSHR agonists: cAMP increase in parental HEK293; parental HEK293 CNG cAMP sensor, membrane potential fluorescence; Potency, µM (doses to about 57.1 µM), for the others: at the top dose activation, usual class: activators; 2.5% of 73,000 active; AID 938; note: % of control where 0% means no effect; nearly all actives have a fitted effect of over 55% in size
#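 Counterscreen for endogenous-receptor signalling: CNG-channel HEK 293 cells report cAMP rise by membrane depolarization. After 60 min dye equilibration with 100 uM RO 20-1724, compounds incubated 30 min before bottom-read fluorescence at 590 nm.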
# ERK AVP block: blocks ERK signaling stimulated by vasopressin; HEK293-V1b, vasopressin-stimulated pERK AlphaScreen; Potency, µM (doses to about 57.5 µM), without a hit: top-dose activity, negative = inhibition, most hits filed as inhibitors; 0.99% of 72,000 active; note: % is set by controls: 0 for no effect and ±100 for the full control effect; nearly all actives have a fitted effect of over 55% in size
#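 Phosphorylated ERK1/2 detected via AlphaScreen bead proximity in lysates of V1b-expressing HEK293 cells given 25 nM vasopressin for 5 min after 30 min compound exposure (37 °C). AC50 from Hill equation; basal DMSO 0%, vasopressin 100%.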
# The depositor's hits bear a star; ? = inconclusive; . = not tested or not shown; [ ] = another dose, or the depositor's remark. A selection: hits, their analogues and other compounds. The true share with any hit is near 7.4%. Unless noted, calls come from the whole dose curve; as a rule, active = well fitted curve in the direction sought with a large enough effect; inconclusive = small, poorly fitted or top-dose-only effect, or another doubt; inactive = no such curve, though single readings can be large; an effect the other way counts as inactive or inconclusive. Potency is the fitted concentration of half-maximal effect.
SMILES,CRE-bla Fsk,Tau fil binding,TSHR agonist,HEK293 cAMP ctrl,ERK AVP block
c1ccc(CNc2ncnc3ccccc23)cc1,?,2.0%,?,?,25.1µM*
CC(C)n1c(SCCCc2ccccc2)nc2c1c(=O)[nH]c(=O)n2C,6.31µM*,32.0%,1.5%[11.4 µM],5.9%,.
Cc1nonc1NC(=O)CSc1nc(C2CCCCC2)nc2ccccc12,-2.0%,85.2%,?,25.1µM*,7.7%
C/C=C/Cn1c(SCCCc2ccccc2)nc2c1c(=O)[nH]c(=O)n2C,?,119.8%,84.0%,24.5%,.
Cc1cccc(OCc2nc(C#N)c(N3CC(C)CC(C)C3)o2)c1 (configuration not stated),3.2%,1.2%,?,6.31µM*,-13.6%
COc1ccc(CNc2nc(-c3ccc(C(=O)N(C)C)cc3)nc3ccccc23)c(OC)c1,1µM*,-4.1%,25.1µM*,22.2%,-0.1%
CCOC(=O)c1sc2nc(N3CCOCC3)c3c(c2c1N)CCN(C)C3,9.3%,7.94µM*,-9.4%,-11.6%,-17.4%
Cc1sc2ncnc(SCC(=O)NC(=O)NCc3ccco3)c2c1C,12.6µM*,45.4%,-0.8%[11.4 µM],8.6%,16.9%
COC(=O)c1oc2ccc(Br)cc2c1NC(=O)CCCN1C(=O)c2ccccc2C1=O,2.8%,385.8%,-1.3%,5.4%,.
COc1ccc(Oc2ncc3ncc(=O)n(Cc4cccc(OC)c4)c3n2)cc1,?,-27.7%,?,?,8.8%
CCN(CC)c1ccc(NC(=O)c2ccc(Br)o2)c(C)c1,-13.7%,?,12.8%,16.8%,25.1µM*
COc1ccc(OC)c(/C=c2\sc3nc(-c4cccs4)nn3c2=O)c1,-9.4%,8.8%,-6.6%,2.1%,21.8%
Cc1cccc(C(=O)Nc2ccccc2C(=O)OCc2c(C)noc2C)c1,?,22.4%,?,15.8µM*,23.2%
CN(Cc1ccco1)c1ncnc2ccc(-c3cccc(NS(C)(=O)=O)c3)cc12,1.26µM*,8.4%,?,?,?
Cc1ccc(-c2nc(=S)c3c(n2Cc2ccco2)CCCC3)cc1,.,.,?,2.51µM*,.
Cc1cccc(N(C)C(=O)c2cc3cc4ccc(C)cc4nc3o2)c1,?,-10.0%,?,10µM*,-4.0%
CCOC(=O)C1=C(CS(=O)(=O)c2ccc(F)c(C)c2)NC(=O)NC1c1ccc(O)c(O)c1 (configuration not stated),-11.7%,0.7%,?,?,25.1µM*
COC(=O)c1oc2ccc(Br)cc2c1-n1cccc1,?,12.1%,?,31.6µM*,15.6%
Cc1cccc(NC(=O)c2cc(-c3ccco3)nc3ccccc23)n1,?,62.8%,?,25.1µM*,-11.6%
CC(C)c1cc(C(=O)Nc2ccc3c(c2)OCO3)no1,-3.4%,12.6µM*,12.9%,8.1%,-5.6%
O=C(C1CCN(S(=O)(=O)c2cccc3cccnc23)CC1)N1CCCC1,-7.8%,-14.2%,-4.9%,2.3%,-15.1%
CCOC(=O)c1cnn2c(C(F)F)cc(C3CC3)nc12,?,-3.5%,1.1%,5.0%,-12.6%
C=CCn1c(NC(=O)c2ccccc2)c(C#N)c2nc3ccccc3nc21,?,2.4%,0.7%,-11.1%,?
Cc1noc(C)c1COC(=O)c1cc(C)n(-c2ccccc2)c1C,?,-2.6%,?,?,2.9%
Cc1ccc(C)c(N2CCN(C(=O)CCS(=O)(=O)c3cccc4nonc34)CC2)c1,?,31.6µM*,-13.5%,-22.6%,17.1%
SMILES,CRE-bla Fsk,Tau fil binding,TSHR agonist,HEK293 cAMP ctrl,ERK AVP block
O=C(Nc1nnc(-c2ccccc2)s1)c1ccc(Cl)c(S(=O)(=O)N2CCOCC2)c1,4.6%[7.6 µM],1.9%[11.4 µM],1.3%[11.4 µM],10.7%[11.4 µM],10.2%
CC(C)C[C@@H](CC(=O)N[C@@H](CCC(=O)O)CC(=O)O)NC(=O)[C@@H]1CCCC[C@H]1NC(=O)C[C@H](CCCN)NC(=O)C[C@H](CO)NC(=O)[C@@H]1CCCC[C@H]1N,-5.9%,-23.4%,25.2%,12.1%,.
O=C(O)c1ccc(C(=O)O)c(C(=O)O)c1.[NH-][C@@H]1CCCC[C@@H]1[NH-].[Pt],14.8%[7.6 µM],-2.3%[11.4 µM],-1.6%[11.4 µM],2.3%[11.4 µM],20.9%[11.5 µM]
O=c1c2ccccc2nc(-c2ccccc2)n1Cc1ccco1,11.6%,-11.9%,?,?,-17.2%
O=C(NCCO)c1ccc(Cc2nc3ccccc3[nH]2)cc1,.,.,-6.5%,-5.3%,.
Cc1c(C(=O)O)c(O)cc2c1C(=O)c1c(O)c([C@@H]3O[C@H](CO)[C@@H](O)[C@H](O)[C@@H]3O)c(O)c(O)c1C2=O,?,-28.0%,-2.3%,2.6%,.
O=C(NCCc1c[nH]c2ccccc12)C(F)(F)C(F)F,?,1.4%,-0.4%,-4.5%,53.3%
O=S1(=O)C=C(Sc2nc3cc(Cl)ccc3o2)c2ccccc21,?,-0.9%,2.0%,7.5%,10µM*
C=CCn1c(NCc2ccccc2)nc2ccccc21,-0.8%,-11.9%,16.1%,16.1%,-5.4%
O=c1cnc2cnc(Oc3ccccc3)nc2n1Cc1cccs1,-7.2%,-9.4%,?,20µM*,-17.3%
O=c1c2c3nc4ccccc4nc3n(CC3CCCO3)c2ncn1CCc1ccccc1 (configuration not stated),8.2%,-10.8%,?,?,-19.2%
CNC(=O)[C@@H]1O[C@@H](n2cnc3c(N)ncnc32)[C@@H](O)[C@H]1O,-3.8%,-16.4%,?,3.16µM*,-4.0%
O=C(O)c1[nH]c2c([N+](=O)[O-])cc([N+](=O)[O-])cc2c1C(=O)O,?,2.6%[11.4 µM],9.3%[11.4 µM],18.2%[11.4 µM],8.1%[11.5 µM]
O=C(/C=C\c1ccc(O)cc1)c1ccc(O)cc1O,?,10.3%,-23.7%,-17.6%,?
COc1ccc(CNC(=O)C(OC(C)=O)c2ccccn2)cc1 (configuration not stated),0.5%,-13.0%,?,7.94µM*,11.9%
O=C(c1cc2nc(-c3ccco3)cc(C(F)(F)F)n2n1)N1CCN(c2ccccc2)CC1,24.7%,10µM*,?,-35.0%,-7.9%
Cc1nc(SCC(=O)Nc2cc(C)on2)c2c(=O)n(C)c(=O)n(C)c2n1,2µM*,7.8%,-1.4%,2.8%,.
O=C(O)/C(=C\c1ccc(O)cc1)c1cccc2ccccc12,-5.5%[7.6 µM],5.1%[11.4 µM],-4.3%[11.4 µM],10.6%[11.4 µM],11.3%[11.5 µM]
COc1cc2c(cc1OC)C1C(=O)c3ccc4c(c3OC1CO2)C=CC(C)(C)O4 (configuration not stated),.,.,.,.,-21.4%
CSc1nsc(SCC(=O)N2CCc3ccccc32)n1,-13.2%,-7.2%,?,25.1µM*,4.7%
CCOC(=O)[C@]1(C(NC(=O)OC)c2cccc(C)c2)CCCC1=O (some centres not stated),.,.,-6.9%[11.4 µM],5.0%[11.4 µM],5.6%[11.5 µM]
COc1cccc(-c2cncnc2NCc2ccc(OC)cc2OC)c1,?,-4.6%,?,15.8µM*,6.2%

# Compound activity as filed in PubChem BioAssay.
